Measured values reported in PubChem BioAssay AID1159580 (chemical genetic matrix, 2015).
Several values for one entry are separate records, joined by “and”; a condition that tells them apart may be missing. Equal values may be shown once. Screen size: about 5,500 compounds; about 2,000 (36%) were called active. Another 18% or so got no clear call; they are omitted. No stated cut-off is given here; in the data, active means normalized growth mostly below about 0.91 (no sharp cut-off); inconclusive means no clear call, values can overlap the other calls; inactive means mostly above about 0.92. The list shows a part of the results.

Assay: chemical genetic growth profiling, strain panel (AID 1159580);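 further: tested at 20 µM; growth read once vehicle control cultures reached saturation at 30 °C; 1 = growth at the plate median or of vehicle wells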
Settings: S. cerevisiae deletion strains, growth OD

Measured: normalized growth

C1CCC(C(CC2CCCCN2)C2CCCCC2)CC1 (stereo not drawn)
0.0919 (active) and 1.01 (inactive): locus YHR030C, strain SLT2, stronger effect = lower value
active: locus YAL013W, strain DEP1, stronger effect = lower value 0.789 | locus YAL021C, strain ccr4, stronger effect = lower value 0.628 | locus YAL026C, strain drs2, stronger effect = lower value 0.0926 | locus YBR021W, strain FUR4, stronger effect = lower value 0.219 | locus YBR023C, strain chs3, stronger effect = lower value 0.884 | locus YBR231C, strain swc5, stronger effect = lower value 0.554 | locus YCL029C, strain bik1, stronger effect = lower value 0.873 | locus YDL035C, strain GPR1, stronger effect = lower value 0.493 | locus YDL074C, strain BRE1, stronger effect = lower value 0.585 | locus YDL101C, strain DUN1, stronger effect = lower value 0.173 | locus YDL134C, strain PPH21, stronger effect = lower value 0.209 | locus YDL192W, strain arf1, stronger effect = lower value 0.0725 | locus YDR069C, strain doa4, stronger effect = lower value 0.706 | locus YDR101C, strain arx1, stronger effect = lower value 0.911 | locus YDR137W, strain rgp1, stronger effect = lower value 1.32 [resistant] | locus YDR162C, strain NBP2, stronger effect = lower value 0.0586 | locus YDR318W, strain mcm21, stronger effect = lower value 0.646 | locus YDR388W, stronger effect = lower value 0.125 | locus YDR502C, strain sam2, stronger effect = lower value 0.594 | locus YEL061C, strain CIN8, stronger effect = lower value 0.658 | locus YER167W, strain BCK2, stronger effect = lower value 0.718 | locus YFR010W, strain ubp6, stronger effect = lower value 0.601 | locus YGL086W, strain mad1, stronger effect = lower value 0.333 | locus YGL248W, strain PDE1, stronger effect = lower value 0.227 | locus YGR135W, strain pre9, stronger effect = lower value 0.501 | locus YGR252W, strain gcn5, stronger effect = lower value 0.271 | locus YHR013C, strain ard1, stronger effect = lower value 0.842 | locus YHR129C, strain ARP1, stronger effect = lower value 0.742 | locus YHR142W, strain chs7, stronger effect = lower value 0.774 | locus YIL066C, strain RNR3, stronger effect = lower value 0.504 | locus YIL073C, strain SPO22, stronger effect = lower value 0.124 | locus YIR030C, strain dcg1, stronger effect = lower value 0.897 | locus YJL168C, strain set2, stronger effect = lower value 0.731 | locus YJL187C, strain SWE1 (second series), stronger effect = lower value 0.521 | locus YJR043C, strain POL32, stronger effect = lower value 0.722
inactive: locus YAL030W, strain snc1, stronger effect = lower value 0.986 | locus YBL061C, strain skt5, stronger effect = lower value 0.935 | locus YBR009C, strain hhf1, stronger effect = lower value 0.955 | locus YBR171W, strain sec66, stronger effect = lower value 0.973 | locus YBR229C, strain ROT2, stronger effect = lower value 0.99 | locus YBR279W, strain paf1, stronger effect = lower value 0.969 | locus YCL011C, strain gbp2, stronger effect = lower value 0.97 | locus YCL016C, strain dcc1, stronger effect = lower value 0.955 | locus YCL061C, strain MRC1, stronger effect = lower value 0.992 | locus YCL069W, strain vba3, stronger effect = lower value 0.965 | locus YCR088W, strain abp1, stronger effect = lower value 0.96 | locus YDL005C, strain med2, stronger effect = lower value 0.983 | locus YDL040C, strain nat1, stronger effect = lower value 0.978 | locus YDL185W, strain tfp1, stronger effect = lower value 1.01 | locus YDR001C, strain nth1, stronger effect = lower value 0.967 | locus YDR159W, strain sac3, stronger effect = lower value 0.965 | locus YDR195W, strain ref2 1.13 | locus YDR297W, strain sur2, stronger effect = lower value 0.987 | locus YDR334W, strain swr1, stronger effect = lower value 0.972 | locus YDR335W, strain msn5, stronger effect = lower value 0.957 | locus YDR392W, strain spt3, stronger effect = lower value 0.871 | locus YEL003W, strain gim4, stronger effect = lower value 0.946 | locus YEL037C, strain rad23, stronger effect = lower value 0.974 | locus YEL061C, strain CIN8 (second series), stronger effect = lower value 0.973 | locus YER015W, strain faa2, stronger effect = lower value 0.979 | locus YER016W, strain bim1, stronger effect = lower value 0.972 | locus YER110C, stronger effect = lower value 0.935 | locus YER111C, strain swi4, stronger effect = lower value 0.991 | locus YER155C, strain BEM2 (second series), stronger effect = lower value 0.912 | locus YER155C, strain BEM2, stronger effect = lower value 0.957 | locus YGL078C, strain dbp3, stronger effect = lower value 0.999 | locus YGL167C, strain pmr1, stronger effect = lower value 0.989 | locus YGL173C, strain kem1, stronger effect = lower value 0.962 | locus YGL227W, strain vid30, stronger effect = lower value 0.991 | locus YGL240W, strain doc1, stronger effect = lower value 0.989 | locus YGL253W, strain hxk2, stronger effect = lower value 0.973 | locus YHR027C, strain rpn1, stronger effect = lower value 0.987 | locus YHR079C, strain IRE1 (second series), stronger effect = lower value 0.93 | locus YHR079C, strain IRE1, stronger effect = lower value 1.02 | locus YHR094C, strain hxt1, stronger effect = lower value 1.01 | locus YHR200W, strain rpn10, stronger effect = lower value 0.922 | locus YIL125W, strain kgd1, stronger effect = lower value 1.02 | locus YJL092W, strain hpr5, stronger effect = lower value 0.984 | locus YJL095W, strain BCK1 (second series), stronger effect = lower value 0.927 | locus YJL115W, strain asf1, stronger effect = lower value 0.984 | locus YJL129C, strain trk1, stronger effect = lower value 0.953 | locus YJL134W, strain LCB3, stronger effect = lower value 0.996 | locus YJL154C, strain vps35, stronger effect = lower value 0.964 | locus YJL164C, strain tpk1, stronger effect = lower value 0.968 | locus YJL166W, strain qcr8, stronger effect = lower value 0.984 | locus YJL187C, strain SWE1, stronger effect = lower value 0.973
0.169 (active) and 1.01 (inactive): locus YJL095W, strain BCK1, stronger effect = lower value
